The supplement of paper PMC6897291

Test system: U-2932
Experiment: growth inhibition by drug alone (1 - RLU/untreated control) (fraction); higher = stronger inhibition
Conditions: 177Lu-lilotomab satetraxetan 0 ug/ml
Protocol: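 U-2932 ABC-DLBCL cells were pretreated or not for 18 h with 1 ug/ml 177Lu-lilotomab satetraxetan (600 MBq/mg), washed and seeded (3000 cells/well) on 384-well plates pre-printed with the Selleck Cambridge Cancer Compound library. Viability was read by RealTime-Glo luminescence on days 3-6 after seeding. Effect = 1 - RLU/mean RLU of the 48 untreated no-drug control wells per plate; Bliss score = (M-E)/(1-Fa), with E the expected Bliss-additive effect.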

O=C(/C=C/c1cccnc1)NCCCCC1CCN(C(=O)c2ccccc2)CC1
growth inhibition by drug alone (10 nM, time (day): 3): 0.935
growth inhibition by drug alone (10 nM, time (day): 4): 0.894
growth inhibition by drug alone (10 nM, time (day): 5): 0.825
growth inhibition by drug alone (10 nM, time (day): 6): 0.783
growth inhibition by drug alone (1000 nM, time (day): 3): 0.982
growth inhibition by drug alone (1000 nM, time (day): 4): 0.985
growth inhibition by drug alone (1000 nM, time (day): 5): 0.984
growth inhibition by drug alone (1000 nM, time (day): 6): 0.985

Nc1ncn([C@H]2C[C@H](O)[C@@H](CO)O2)c(=O)n1 [Decitabine]
growth inhibition by drug alone (10 nM, time (day): 3): 0.1
growth inhibition by drug alone (10 nM, time (day): 4): 0.0737
growth inhibition by drug alone (10 nM, time (day): 5): -0.0105
growth inhibition by drug alone (10 nM, time (day): 6): -0.0724
growth inhibition by drug alone (1000 nM, time (day): 3): -0.215
growth inhibition by drug alone (1000 nM, time (day): 4): 0.144
growth inhibition by drug alone (1000 nM, time (day): 5): 0.37
growth inhibition by drug alone (1000 nM, time (day): 6): 0.544

O=C(NCCS(=O)(=O)c1ccc(C(F)(F)F)cn1)c1ccc(Cl)cc1
growth inhibition by drug alone (10 nM, time (day): 3): -0.00204
growth inhibition by drug alone (10 nM, time (day): 4): -0.0169
growth inhibition by drug alone (10 nM, time (day): 5): -0.0367
growth inhibition by drug alone (10 nM, time (day): 6): -0.101
growth inhibition by drug alone (1000 nM, time (day): 3): 0.00453
growth inhibition by drug alone (1000 nM, time (day): 4): 0.00465
growth inhibition by drug alone (1000 nM, time (day): 5): -0.0415
growth inhibition by drug alone (1000 nM, time (day): 6): 0.00213

CCOc1ccn(-c2ccc(F)cc2)c(=O)c1C(=O)Nc1ccc(Oc2ccnc(N)c2Cl)c(F)c1
growth inhibition by drug alone (10 nM, time (day): 3): 0.143
growth inhibition by drug alone (10 nM, time (day): 4): 0.12
growth inhibition by drug alone (10 nM, time (day): 5): -0.0713
growth inhibition by drug alone (10 nM, time (day): 6): -0.014
growth inhibition by drug alone (1000 nM, time (day): 3): 0.036
growth inhibition by drug alone (1000 nM, time (day): 4): 0.0178
growth inhibition by drug alone (1000 nM, time (day): 5): -0.127
growth inhibition by drug alone (1000 nM, time (day): 6): -0.209

COc1ccc(-c2oc3cc(OC)ccc3c2C(=O)c2ccc(C#N)cc2)cc1
growth inhibition by drug alone (10 nM, time (day): 3): 0.084
growth inhibition by drug alone (10 nM, time (day): 4): 0.0751
growth inhibition by drug alone (10 nM, time (day): 5): 0.0436
growth inhibition by drug alone (10 nM, time (day): 6): -0.022
growth inhibition by drug alone (1000 nM, time (day): 3): -0.0181
growth inhibition by drug alone (1000 nM, time (day): 4): 0.0261
growth inhibition by drug alone (1000 nM, time (day): 5): -0.052
growth inhibition by drug alone (1000 nM, time (day): 6): -0.253
